Laboratory results published in PubChem BioAssay.
A number with no mark means an inactive call. The source made the active and inactive calls. Unless noted, no stated cut-off is given here; in the data, active means inhibition above about 33%; inactive means the rest.

What was measured:
[1] = StAR promoter reporter inhibitors, counter-screen for LRH-1 inverse agonist project, cell-based, luminescence, high throughput (AID 651611; in the data active means inhibition above about 28%); details: StAR promoter luciferase reporter counterscreen, at 3.6 µM, hits give high values
[2] = biological target: Nuclear receptor subfamily 5 group A member 2 (Homo sapiens) (UniProt O00482); experiment: NR5A2 activity suppression in reporter cells – cell-based, luminescence, confirmation (AID 651613; in the data active means inhibition above about 42%;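 further: HEK293T cells co-transfected with LRH-1 and StAR promoter luciferase reporter; 0% = vehicle wells and 100% = parental cells lacking receptor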); details: cell-based LRH-1 luciferase reporter, inverse agonism; at 3.6 µM; hits give high values
Chain of Nuclear receptor subfamily 5 group A member 2 (Homo sapiens) (O00482 whole entry, looked up): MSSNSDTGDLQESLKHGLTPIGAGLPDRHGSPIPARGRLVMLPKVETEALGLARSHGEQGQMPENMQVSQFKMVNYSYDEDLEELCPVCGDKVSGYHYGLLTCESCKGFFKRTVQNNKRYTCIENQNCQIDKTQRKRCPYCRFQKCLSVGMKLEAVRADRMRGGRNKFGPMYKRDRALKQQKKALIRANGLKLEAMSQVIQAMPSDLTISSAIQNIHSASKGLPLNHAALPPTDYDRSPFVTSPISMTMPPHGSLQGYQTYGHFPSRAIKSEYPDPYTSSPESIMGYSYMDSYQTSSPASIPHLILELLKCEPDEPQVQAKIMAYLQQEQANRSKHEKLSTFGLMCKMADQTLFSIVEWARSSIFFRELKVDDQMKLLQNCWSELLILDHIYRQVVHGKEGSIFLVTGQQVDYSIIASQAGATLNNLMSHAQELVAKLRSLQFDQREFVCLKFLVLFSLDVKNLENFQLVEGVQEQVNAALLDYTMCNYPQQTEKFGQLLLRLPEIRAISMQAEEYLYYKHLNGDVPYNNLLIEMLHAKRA

[3] = biological target: Steroidogenic factor 1 (Homo sapiens) (UniProt Q13285); experiment: inverse agonism at SF1 nuclear receptor – cell-based, luminescence, high throughput, counter-screen for LRH-1 inverse agonist project (AID 651614; in the data active means inhibition above about 44%;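 further: cells cotransfected with StAR promoter reporter and SF1 expression vector; 0% = vehicle on cells with receptor and 100% = vehicle on cells lacking receptor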); details: cell-based SF1 luciferase reporter, at 3.6 µM, hits give high values
Chain of Steroidogenic factor 1 (Homo sapiens) (Q13285 whole entry, looked up, the tested form may be a part): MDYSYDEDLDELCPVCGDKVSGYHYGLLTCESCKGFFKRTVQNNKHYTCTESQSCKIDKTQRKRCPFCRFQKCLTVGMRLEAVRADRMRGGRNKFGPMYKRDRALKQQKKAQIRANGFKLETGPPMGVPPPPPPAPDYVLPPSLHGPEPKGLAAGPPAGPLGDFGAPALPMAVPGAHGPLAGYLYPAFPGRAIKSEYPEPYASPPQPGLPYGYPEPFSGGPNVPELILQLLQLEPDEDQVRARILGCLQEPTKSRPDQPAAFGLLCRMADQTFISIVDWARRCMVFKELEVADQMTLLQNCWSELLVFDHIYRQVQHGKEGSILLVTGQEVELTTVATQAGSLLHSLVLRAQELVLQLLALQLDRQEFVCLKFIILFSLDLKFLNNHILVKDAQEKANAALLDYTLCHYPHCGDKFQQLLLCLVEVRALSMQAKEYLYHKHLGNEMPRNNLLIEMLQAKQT

[4] = compounds suppressing VP16-driven luciferase signal – cell-based, luminescence, high throughput, counter-screen for LRH-1 inverse agonist project (AID 651615); details: Gal4-VP16 luciferase reporter cells, at 3.6 µM, hits give high values

**Q.** With `CCn1c(=O)[nH]c(=O)c2c(N)c(C(=O)c3cc(F)ccc3F)sc21` as the compound, how does the inhibition [1] read?
**A.** The inhibition was 10.4%.

**Q.** What about the inhibition [2] of the same compound?
**A.** Its inhibition is 59.5% (active).

**Q.** And the inhibition [3]?
**A.** The inhibition was 54.2% (active).

**Q.** What about the inhibition [4] of the same compound?
**A.** Its inhibition is 10.3%.

**Q.** Which inhibition [1] does the source give for `COC(=O)c1ccc(N2CCCCC2)c(NC(=O)c2ccco2)c1` here?
**A.** The inhibition was 9.72%.

**Q.** And the inhibition [2]?
**A.** Its inhibition is 55.3% (active).

**Q.** And the inhibition [3]?
**A.** Its inhibition is 61.5% (active).

**Q.** What about the inhibition [4] of the same compound?
**A.** Its inhibition is 4.64%.

**Q.** With `Cc1cc(/C=N/NC(N)=S)c(C)n1-c1ccc(Cl)c(Cl)c1` as the compound, how does the inhibition [1] read?
**A.** The inhibition was 7.41%.

**Q.** And the inhibition [2]?
**A.** The inhibition was 44.5% (active).

**Q.** What about the inhibition [3] of the same compound?
**A.** The inhibition was 39.2%.

**Q.** What about the inhibition [4] of the same compound?
**A.** Its inhibition is 22.5%.

**Q.** Which results are given for `Cc1ccc(NC(=O)CN2C(=O)NC(C)(CC(C)C)C2=O)c(Br)c1` (stereo unspecified)?
**A.** inhibition [1]: 15.9%; inhibition [2]: 55.1% (active); inhibition [3]: 61.6% (active); inhibition [4]: -6.87%

**Q.** What does the source list for `CCOc1ccc(CCNC(=O)COC(=O)CCC(=O)c2cccs2)cc1OCC`?
**A.** inhibition [1]: -0.72%; inhibition [2]: 45.3% (active); inhibition [3]: 51% (active); inhibition [4]: -6.57%

**Q.** Which inhibition [1] does the source give for `Cc1ccc(NC(=O)CSc2nsc(SCC(=O)Nc3ccc(C)cc3C)c2C#N)c(C)c1` here?
**A.** The inhibition was 13.3%.

**Q.** And the inhibition [2]?
**A.** The inhibition was 46.1% (active).

**Q.** What about the inhibition [3] of the same compound?
**A.** Its inhibition is 34.5%.

**Q.** And the inhibition [4]?
**A.** The inhibition was -0.96%.

**Q.** For `Cc1ccc(C(=O)N/N=C\c2ccc([N+](=O)[O-])o2)cn1`, which inhibition [1] is on record?
**A.** The inhibition was 24.3%.

**Q.** What about the inhibition [2] of the same compound?
**A.** Its inhibition is 59% (active).

**Q.** What about the inhibition [3] of the same compound?
**A.** The inhibition was 57% (active).

**Q.** What about the inhibition [4] of the same compound?
**A.** Its inhibition is 0.83%.

**Q.** With `O=C(C(=Cc1ccccc1)CN1CCCCC1)c1ccccc1` as the compound, how does the inhibition [1] read?
**A.** Its inhibition is 36.4% (active).

**Q.** What about the inhibition [2] of the same compound?
**A.** Its inhibition is 66.8% (active).

**Q.** What about the inhibition [3] of the same compound?
**A.** Its inhibition is 75.1% (active).

**Q.** What about the inhibition [4] of the same compound?
**A.** The inhibition was 82.8% (active).

**Q.** Which results are given for `O=C(CSc1nc2ccccc2c(=O)n1-c1ccc(Cl)c(Cl)c1)Nc1ccc2c(c1)CCC2`?
**A.** inhibition [1]: -1.82%; inhibition [2]: 49.9% (active); inhibition [3]: 37.8%; inhibition [4]: -40.9%
